Screens: PubChem BioAssay, National Center for Advancing Translational Sciences (NCATS)
Only some compounds are listed: those with a hit (about 18% of all), similar ones and a draw of the others.
DT40 TDP1 CPT: qHTS for Inhibitors of human tyrosyl-DNA phosphodiesterase 1 (TDP1): qHTS in cells in presence of CPT; chicken DT40 Tdp1-/-;hTDP1 cells + 20 nM CPT, ATP luminescence, 48 h; Potency, µM (doses to about 46.2 µM), for inactives: at the top dose activity change, negative = growth inhibition, hits mostly inhibitors; 420,000 tested, 12% active; also: nearly all actives have a fitted effect of over 55% in size
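Cell growth measured by CellTiter-Glo luminescence after a minimum 48 h, 37 C compound exposure with 20 nM CPT in Tdp1-knockout DT40 cells stably expressing hTDP1, seeded 400/well; qHTS titration format.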
TDP1 inh: qHTS Assay for Inhibitors of Tyrosyl-DNA Phosphodiesterase (TDP1) | Tyrosyl-DNA phosphodiesterase 1 (Homo sapiens), Q9NUW8 | recombinant TDP1, AlphaScreen DNA substrate cleavage | Potency, µM (titrated, usually from 130 µM), without a hit: at the top dose activity change, negative = inhibition, actives largely listed as inhibitors | 350,000 tested, 0.28% active | AID 485290, 2010; also: nearly all actives have a fitted effect of over 40% in size
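Recombinant E. coli-expressed Tdp1 (1 nM) preincubated with compound 15 min at RT, then 5'-biotin/3'-phosphotyrosine-FITC DNA substrate (15 nM) added for 5 min. AlphaScreen beads (10 ug/ml) added, 10 min RT; tyrosine-FITC cleavage read as signal loss.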
TDP1 cell noCPT: qHTS for Inhibitors of human tyrosyl-DNA phosphodiesterase 1 (TDP1): qHTS in cells in absence of CPT; DT40 Tdp1-/- hTDP1 cells, no CPT, ATP luminescence, 48 h; Potency, µM (highest dose often 46.2 µM), for the others: at the highest dose activity change, negative = growth inhibition, actives largely listed as inhibitors; 420,000 tested, 15% active; AID 686978, 2013; also: nearly all actives have a fitted effect of over 55% in size
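Cells were dispensed at 400 per well, compounds added by pin tool, plates incubated ≥48 hr at 37 °C, then CellTiter-Glo added for 30 min at room temperature before luminescence reading. Line: DT40 Tdp1-/- complemented with hTDP1; camptothecin omitted.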
KAT2A inh: qHTS Assay for Inhibitors of GCN5L2; Histone acetyltransferase KAT2A (Homo sapiens), Q92830; GCN5L2 HAT assay, ThioGlo1 CoA-SH fluorescence; Potency, µM (highest dose often 58.9 µM), without a hit: at the top dose activity change, negative = inhibition, hits mostly inhibitors; 390,000 tested, 0.21% active; AID 504327, 2011
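GCN5L2 (20nM final) in 50mM HEPES, 0.1mM EDTA pH 7.5, 0.01% Tween-20 was preincubated 15 min at room temperature with compound, then given ThioGlo1 (50uM), H3(1-25) peptide (75uM) and acetyl-CoA (70uM); CoA-thiol fluorescence (Ex340/Em540) was read at 0 and 20 min.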
VDR inhibitor: Inhibitors of the vitamin D receptor (VDR): qHTS. VDR-SRC2-3 peptide fluorescence polarization, 2 h. AID 504847, 2011. Potency, µM, for inactives: max response, negative = inhibition, most hits filed as inhibitors. 400,000 tested, 0.93% active
Target sequence (P11473 whole entry, looked up): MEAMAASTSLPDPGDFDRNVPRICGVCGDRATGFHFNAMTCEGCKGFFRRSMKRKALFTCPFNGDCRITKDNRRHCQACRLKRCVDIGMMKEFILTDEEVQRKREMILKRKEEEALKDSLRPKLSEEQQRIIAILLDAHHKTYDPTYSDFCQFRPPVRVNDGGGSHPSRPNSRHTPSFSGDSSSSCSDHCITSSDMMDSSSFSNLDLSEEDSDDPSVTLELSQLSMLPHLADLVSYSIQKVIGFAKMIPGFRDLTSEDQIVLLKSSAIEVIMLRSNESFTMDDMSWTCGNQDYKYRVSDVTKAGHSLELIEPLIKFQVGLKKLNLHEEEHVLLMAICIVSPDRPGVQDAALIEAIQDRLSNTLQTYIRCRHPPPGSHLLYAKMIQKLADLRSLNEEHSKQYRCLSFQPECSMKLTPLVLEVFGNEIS
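After 23 nl compound addition and a short centrifugation, plates sat for 2 hours at ambient temperature; polarization of fluorescence then indicated loss of VDR binding to peptide SRC2-3.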
PLK1 PBD block: qHTS for Inhibitors of PLK1-PDB (polo-like kinase 1 - polo-box domain): Primary Screen; Plk1 PBD binding of FITC phosphopeptide, fluorescence polarization; Potency, µM, for the others: max response, negative = inhibition, actives largely listed as inhibitors; Serine/threonine-protein kinase PLK1 (Homo sapiens), P53350; 360,000 tested, 2.8% active; AID 720504, 2013; also: series mostly up to about 57 µM; nearly all actives have a fitted effect of over 65% in size
Numbers without * were called inactive; [ ] = remark or other dose. Calls follow the shape of the dose curve; as a rule, active = well fitted curve in the direction sought with a large enough effect; inconclusive = small, poorly fitted or top-dose-only effect, or another doubt; inactive = no such curve, though single readings can be large; an effect the other way counts as inactive or inconclusive. % is scaled to controls: 0 for no effect and ±100 for the full control effect; potency is read from the fitted curve at half-maximal effect.

CC(O)c1cccc2cc(C(O)CNC(C)(C)C)oc12 (stereo unspecified) was read as TDP1 inh 9%, KAT2A inh -10% and VDR inhibitor 7%.
CC(C)=CC1C(C(=O)NCCc2ccccc2)C1(C)C (stereo unspecified) was read as DT40 TDP1 CPT 3%, TDP1 cell noCPT inconclusive, VDR inhibitor -17% and PLK1 PBD block 6%.
For CCOC(=O)CNC(=O)N1[C@H](c2cccs2)[C@@H](C)C(=O)[C@@H](C)[C@@H]1c1cccs1 the results were DT40 TDP1 CPT inconclusive, TDP1 inh 6%, TDP1 cell noCPT -17%, KAT2A inh 1% and VDR inhibitor 9%.
Screening COc1cc(/C=N/Nc2ccccc2[N+](=O)[O-])cc(OC)c1O returned DT40 TDP1 CPT inconclusive, TDP1 inh -2%, TDP1 cell noCPT 6.5µM*, KAT2A inh -2%, VDR inhibitor -12% and PLK1 PBD block -6%.
Screening COCCn1c(SCC(=O)Nc2ccc(F)c(Cl)c2)nc2c(oc3ccccc32)c1=O returned DT40 TDP1 CPT 5.2µM*, TDP1 inh -3%, TDP1 cell noCPT inconclusive, KAT2A inh -4% and VDR inhibitor 10%.
`O=C(O)c1ccc(S(=O)(=O)N[C@H](Cc2ccc(O)cc2)C(=O)O)cc1` gave TDP1 inh -7% and KAT2A inh -2%.
`CCCC(=O)NC(=S)Nc1cccc(NC(=O)c2ccccc2Cl)c1` gave DT40 TDP1 CPT inconclusive, TDP1 inh 1%, TDP1 cell noCPT inconclusive, KAT2A inh 0%, VDR inhibitor -14% and PLK1 PBD block -3%.
C=CC[C@@H](Cc1ccc(F)cc1)C(=O)OC[C@@H]1CCCN1C(=O)[C@H](CC=C)CC(=O)N[C@H](CO)Cc1ccccc1 was read as DT40 TDP1 CPT inconclusive, TDP1 inh -2%, TDP1 cell noCPT 18µM*, KAT2A inh -7%, VDR inhibitor -10% and PLK1 PBD block 19%.
For COc1ccccc1NC(=S)NC(=O)Cc1ccc(Cl)cc1 the results were DT40 TDP1 CPT inconclusive, TDP1 inh 1%, TDP1 cell noCPT -9%, KAT2A inh 2%, VDR inhibitor -2% and PLK1 PBD block -5%.
Screening O=S(=O)(Cc1ccccc1)c1nnnn1-c1ccccc1 returned TDP1 inh 6% and VDR inhibitor 35µM*.
NC(=S)N=Nc1c(O)n(Cc2ccc(F)cc2)c2ccccc12 was read as DT40 TDP1 CPT 16µM*, TDP1 inh 5%, TDP1 cell noCPT inconclusive, KAT2A inh -6%, VDR inhibitor 14% and PLK1 PBD block -5%.
Cc1c(C(=O)N(C)CCC#N)oc2ccc(S(=O)(=O)N3CC(C)CC(C)C3)cc12 (stereo unspecified) was read as DT40 TDP1 CPT inconclusive, TDP1 inh 1%, TDP1 cell noCPT -6%, KAT2A inh -4%, VDR inhibitor inconclusive and PLK1 PBD block 19µM*.
`CCc1ccc(C(=O)N/N=C/c2cccc3ccccc23)nc1` gave DT40 TDP1 CPT -25%, TDP1 inh -1%, TDP1 cell noCPT inconclusive, KAT2A inh -1%, VDR inhibitor -20% and PLK1 PBD block 5%.
COc1ccc(S(=O)(=O)N(C)CC(=O)N2CCN(c3ccc(F)cc3)CC2)cc1OC was read as DT40 TDP1 CPT inconclusive, TDP1 inh 6%, TDP1 cell noCPT 22µM*, KAT2A inh -10%, VDR inhibitor -9% and PLK1 PBD block -4%.
`Cc1ccc(Nc2nc(N)nc(CN3CCN(Cc4ccc5c(c4)OCO5)CC3)n2)cc1Cl` gave DT40 TDP1 CPT inconclusive, TDP1 inh 8%, TDP1 cell noCPT inconclusive, KAT2A inh -5%, VDR inhibitor 3% and PLK1 PBD block -6%.
For Cc1cccnc1Nc1nc(-c2ccc(O)cc2O)cs1 the results were DT40 TDP1 CPT inconclusive, TDP1 inh 7%, TDP1 cell noCPT inconclusive, KAT2A inh -2%, VDR inhibitor -9% and PLK1 PBD block 19µM*.
For Cc1ccc(Cc2c(-c3ccc(C#N)cc3)nc3ccc(Br)cn23)cc1 the results were DT40 TDP1 CPT 21µM*, TDP1 cell noCPT inconclusive and PLK1 PBD block -4%.
`CN1CC(=O)NC1=NC(=O)c1ccc(Cl)c(S(=O)(=O)N2CCCCCC2)c1` gave DT40 TDP1 CPT inconclusive, TDP1 inh 10%, TDP1 cell noCPT 8.2µM*, KAT2A inh inconclusive, VDR inhibitor -1% and PLK1 PBD block -7%.
Screening Cc1ccc(S(=O)(=O)CCC(=O)N(CCN2CCOCC2)c2nc3ccccc3s2)cc1 returned DT40 TDP1 CPT 21µM*, TDP1 inh 6%, TDP1 cell noCPT 16µM*, KAT2A inh -3%, VDR inhibitor -13% and PLK1 PBD block inconclusive.
Cc1ccc(C(=O)NCCC(C)C)cc1NC(=O)c1nsc2ccccc12 was read as DT40 TDP1 CPT 16µM*, TDP1 inh 3%, TDP1 cell noCPT inconclusive, KAT2A inh -3% and VDR inhibitor 11%.
`Cc1cc(Nc2cccc(Cl)c2)nc2ccc(NC(=O)Cc3cccc(C(F)(F)F)c3)cc12` gave DT40 TDP1 CPT 9.2µM*, TDP1 inh 9%, TDP1 cell noCPT 7.3µM*, KAT2A inh -7% and VDR inhibitor 6%.
Screening Clc1cccc(COn2c(-c3ccc(Cl)cc3Cl)nc3ncccc32)c1 returned DT40 TDP1 CPT inconclusive, TDP1 inh 3%, TDP1 cell noCPT 21µM*, KAT2A inh -4%, VDR inhibitor -7% and PLK1 PBD block -1%.
For CCN=C1SC(CC(N)=O)C(=O)N1CC (stereo unspecified) the results were DT40 TDP1 CPT 1%, TDP1 inh 6%, TDP1 cell noCPT -16%, KAT2A inh -3%, VDR inhibitor 5% and PLK1 PBD block -2%.
Screening COC(=O)c1c(-c2c(Cl)cccc2Cl)noc1NC(=O)NN1CCCCC1 returned DT40 TDP1 CPT inconclusive, TDP1 inh 3%, TDP1 cell noCPT 16µM*, KAT2A inh -7%, VDR inhibitor 6% and PLK1 PBD block -10%.
`Cc1sc(NC(=O)C2CCCO2)c(C(N)=O)c1C` (stereo unspecified) gave DT40 TDP1 CPT -17%, TDP1 inh -2%, TDP1 cell noCPT inconclusive, KAT2A inh -12%, VDR inhibitor inconclusive and PLK1 PBD block 17µM*.
